# FMDV inh = High Throughput Screening for Foot and Mouth Disease Virus Antivirals; FMDV antiviral cell-based qHTS; Potency, µM (series often up to 57.9 µM), without a hit: top-dose activity change, negative = inhibition, hits mostly inhibitors; 410,000 compounds, 1.2% hits; calls by dose curve; tested in HEK293T cells; note: read-out not given here; nearly all actives have a fitted effect of over 45% in size
# MARV entry inh = qHTS for inhibitors of binding or entry into cells for Marburg Virus | Marburg virus pseudotyped entry inhibition, cell reporter | Potency, µM (doses to about 37.8 µM), for the others: top-dose activity change, negative = inhibition, usual class: inhibitors | AID 540276, 2011 | 300,000 compounds, 1.8% hits; calls by dose curve; tested in HEK293 cells
# Sm TGR block = qHTS Assay for the Inhibitors of Schistosoma Mansoni Peroxiredoxins | Schistosoma mansoni thioredoxin glutathione reductase (TGR), Q962Y6 | purified TGR, DTNB reduction, TNB absorbance 405 nm | Potency, µM (series often up to 114 µM), inactives show at the highest dose activity change, negative = inhibition, most hits filed as inhibitors | 360,000 compounds, 3% hits; note: nearly all actives have a fitted effect of over 60% in size
#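 Kinetic colorimetric format: TGR-catalysed, NADPH-driven DTNB reduction monitored via TNB absorbance. Enzyme dispensed at 20 nM; compound exposure 15 min at room temperature before reaction start.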
# RE007 growth inh = qHTS Assay for Inhibitors of the HIV-1 protein Vpr; S. pombe RE007 Vpr strain, BacTiter-Glo ATP luminescence, 24 h; 360,000 compounds, 0.21% hits; Potency, µM (series often up to 92.2 µM), inactives show at the highest dose activity change, negative = less growth, hits mostly inhibitors; active = well fitted falling curve with a large enough effect; inconclusive = small, poorly fitted or top-dose-only effect; inactive = no such curve, though single readings can be large or run the other way; note: nearly all actives have a fitted effect of over 50% in size
#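 Fission yeast strain RE007, carrying one chromosomally integrated HIV-1 vpr copy, was seeded at OD 0.01 in PMG+AL medium with 23 nL pinned compound. After 24 h at 30 °C and 99% humidity, viability was read by BacTiter-Glo luminescence.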
# LASV entry inh = qHTS for Inhibitors of binding or entry into cells for Lassa Virus; Lassa virus pseudotype entry inhibition, cell reporter; Potency, µM (series often up to 37.9 µM), without a hit: at the highest dose activity change, negative = inhibition, most hits filed as inhibitors; 300,000 compounds, 1.2% hits; AID 540256, 2011; calls by dose curve; tested in HEK293 cells; note: nearly all actives have a fitted effect of over 50% in size
# HCV inh = qHTS Assay for Inhibitors of Hepatitis C Virus (HCV); Huh7.5.1 HCVcc-Cre infection, luciferase reporter, 44 h; Potency, µM (top dose mostly 41.8 µM), for the others: at the highest dose activity change, negative = inhibition, usual class: inhibitors; 340,000 compounds, 3.4% hits
#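 Luciferase read-out (15 sec integration) after a 15 min room-temperature substrate step quantifies HCVcc-Cre infection. Cells, 1,000 per well, had compound added 4 h post-plating, then virus at ~0.5 moi, and were cultured 44 h.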
# * marks the source's active call; other numbers are inactive results; i = inactive; ? = inconclusive; nt = not tested or not shown; [ ] = dose if it differs, or a comment. Most compounds without a hit are left out; they make up all but 7.2% or so of the library. Unless noted, calls come from the whole dose curve; as a rule, active = well fitted curve in the direction sought with a large enough effect; inconclusive = small, poorly fitted or top-dose-only effect, or another doubt; inactive = no such curve, though single readings can be large; an effect the other way counts as inactive or inconclusive. % is set by controls: 0 for no effect and ±100 for the full control effect; potency is the fitted concentration of half-maximal effect.
SMILES,FMDV inh,MARV entry inh,Sm TGR block,RE007 growth inh,LASV entry inh,HCV inh
OC(COc1ccc(OCC(O)CN2CCCCC2)cc1)CN1CCCCC1 (configuration not stated),0%,nt,-1%,-8%,nt,?
O=C(CSc1nnc(-c2c[nH]c3ccccc23)o1)N1c2ccccc2CCc2ccccc21,nt,?,0%,-6%,?,7.9µM*
CCc1ccccc1NC(=O)COC(=O)c1c(C)nsc1NC,?,nt,0%,-7%,nt,4.5µM*
O=C(NCc1ccc2c(c1)CCN2C(=O)c1ccncc1)c1cccc(Cl)c1,-23%,nt,3%,nt,-17%[46.1 µM],nt
Cc1coc2c(C)c3oc(=O)c(CC(=O)NCc4ccccc4)c(C)c3cc12,8%,-9%[46.1 µM],6%,nt,-8%[46.1 µM],nt
CC1=C(C(=O)OCc2ccccc2)C(c2ccccc2Cl)NC(=O)N1C (configuration not stated),18µM*,0%,1%,27%,-16%,?
CC1=C(C#N)C(=O)NC(=O)/C1=C\c1ccc(-c2cc(C)c(C)cc2[N+](=O)[O-])o1,?,28%,3.5µM*,?,27%,17%
CCc1ccccc1NC(=S)N1CCN(c2ccccn2)CC1,?,0%,0%,-12%,?,5%
OCCCNc1nc(-c2ccc(Cl)cc2)nc2ccccc12,-21%,nt,21%,-17%,nt,13µM*
CN1N=C(C(=O)N2CCOc3ccc(CN4CCCC(C(=O)c5cccnc5)C4)cc3C2)CCC1=O (configuration not stated),1%,nt,nt,nt,nt,nt
O=C(c1ccccc1)c1ccc(OCCOCCN2CCN(Cc3ccccc3)CC2)cc1,?,?,nt,-21%,-2%,14µM*
O=C(Nc1ccc(F)cc1F)c1ccc2nc(N3CCOCC3)sc2c1,-10%,nt,-1%,-5%,nt,13µM*
CC(C)=CCCC(C)=CCN1C(=O)[C@]2(O[C@H](COc3ccccc3)CC3=CCCC32)c2c(Br)cccc21 (some centres not stated),nt,-3%[14.2 µM],nt,nt,nt,nt
COc1ccc(NC(=O)N2CCCC(c3nc(-c4ccc(OC)cc4)no3)C2)cc1 (configuration not stated),-18%,?,-27%[57.1 µM],3%,?,22µM*
CCC(=O)[C@@H](C)[C@@H](O)[C@H](C)C[C@@H](C)C1OC(=O)C[C@@]2(O)CC=C(C)C(O2)C(C)=CCCC[C@H](O[C@H]2C[C@@H](OC(N)=O)[C@H](O)[C@@H](C)O2)C=C[C@H](C)C[C@H]1C (some centres not stated),18µM*,nt,nt,7%,nt,nt
COc1ccnc(Oc2ccc(F)cc2)c1C(=O)N/C=N/OCc1ccc(Cl)cc1Cl,nt,13µM*,-6%,-2%,0%,-9%
O=C(c1cc(-c2ccccc2)nn1-c1ccccc1)N1CCN(S(=O)(=O)c2c(F)cccc2F)CC1,0%,18%,6%,7%,?,13µM*
O=S(=O)(Nc1cc(Sc2cccc3cccnc23)c(O)c2ccccc12)c1ccccc1,nt,?,3.5µM*,nt,18µM*,?
O=C(/C=C/c1ccco1)OCc1nnc(-c2ccc(Cl)cc2)o1,19%,-1%[46.1 µM],11µM*,-1%,-2%,-9%
O=C(COC(=O)c1ccc(O)cc1O)NC12CC3CC(CC(C3)C1)C2,24%,nt,-3%,4%,nt,13µM*
CCOc1ccc(CC(=N)C2=C(O)CC(C)(C)CC2=O)cc1OCC,-9%,-10%,-13%,24%,3%,29%

# From PubChem BioAssay
